# Compound activity deposited in PubChem by several laboratories.
# Mdm2 MdmX PPI: inhibitors of human Mdm2/MdmX interaction; O15151+Q00987; SaOS-2 split-luciferase Mdm2/MdmX complementation, luminescence; inhibition, % at 8 µM; actives 3% (n = 330,000); AID 485346;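 active = inhibition of at least 50% at 8 µM in the primary screen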
# Gli-Sufu antag: blocks Gli-Sufu signaling in a luciferase reporter. Sufu-KO-LIGHT fibroblasts, Gli luciferase reporter luminescence. inhibition, % at 5 µM. actives 0.74% (n = 340,000). AID 588413;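 active = inhibition above about 55%, limit read from the data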;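 note: 0% = DMSO-treated cells and 100% = wells with medium but no cells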
# Beta apoptosis: blocks beta cell apoptosis | INS-1E cytokine-induced death, ATP luminescence, 48 h; percent of positive-control rescue, neutral wells zero | protection from apoptosis, % (concentration not given with the values) | actives 0.8% (n = 300,000);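 active = Every replicate reaches about 75%, or at least half do and their mean reaches it too, limit read from the data; inconclusive = At least half of replicates reach the limit but their mean does not; inactive = Under half of replicates reach the limit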;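 note: 0% = cytokine-treated negative control wells and 100% = positive control rescue; higher means more ATP so stronger rescue from cytokine killing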
# GRIN3A LBD mod: modulates the human NR3A ligand-binding domain. NR3A LBD differential scanning fluorimetry, Tm shift; 0% = protein alone, 100% = glycine-bound protein. Tm shift relative to glycine control, % at 25 µM. actives 2.5% (n = 340,000);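 active = melting temperature shift of at least 10% of the positive control shift, at one fixed dose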
# CSC inhib: blocks cancer stem cells; cancer stem cell-like cells viability, luminescence; inhibition, % at 7.5 µM; actives 1.1% (n = 300,000); in the data active = inhibition above about 75%; inconclusive = no clear call, values can overlap the other calls; tested in HMLE shEcad cells
# MPTP inh: inhibitors of mitochondrial permeability transition pore; inhibition, % at 10 µM; isolated mouse mitochondria, Ca2+ swelling absorbance, 30 min; actives 1.4% (n = 360,000); AID 602449;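 active = inhibition of 50% or more, scaled per plate between neutral and stimulator controls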;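 note: 0% = DMSO wells given calcium and 100% = 1 mM EGTA wells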
# Mdm2 MdmX conf: confirmation of human Mdm2/MdmX interaction inhibitors | shares compounds with Mdm2 MdmX PPI | Mdm2-MdmX binding, luminescent assay | inhibition, % at 8 µM | actives 55% (n = 10,000); in the data active = inhibition above about 40%
# Full FLuc ctr: full-length luciferase inhibition in Mdm2/MdmX counter-screen | AID 504607 | inhibition, % at 8 µM | shares compounds with Mdm2 MdmX PPI | SaOS-2 full-length luciferase counterscreen, luminescence | actives 77% (n = 6,200);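 active = mean inhibition at 8 µM reaching about 37%, which flags the compound as non-specific, limit read from the data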;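 note: p53-null SaOS-2 cells with luciferase driven by a doxycycline-inducible promoter; compound on cells about two nights before reading with doxycycline added after day one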
# Active calls of the source: *; ? = inconclusive; / = not tested or not shown. Rows were chosen to be rich in hits. Some 6.6% of all compounds tested hit in one or more screens of this group.
SMILES,Mdm2 MdmX PPI,Gli-Sufu antag,Beta apoptosis,GRIN3A LBD mod,CSC inhib,MPTP inh,Mdm2 MdmX conf,Full FLuc ctr
Cc1ncc(CO)c2c1Oc1nc(-c3ccccc3)nc(SCC(=O)N3CCOCC3)c1C2,28,-8,1,-1,-14,-1,/,/
O=C1C(=O)c2c(C(=O)c3ccccc3)coc2-c2ccccc21,100*,25,101*,2,37,7,5,/
CCC(OCC(O)CN1CCCCC1)c1ccccc1 (stereo not given),4,-21,3,3,-5,-1,/,/
CN1Cc2sc(NC(=S)NC(=O)c3ccccc3)c(C#N)c2CC1(C)C,58*,60*,6,1,9,/,62*,61*
O=C(Nc1cc(S(=O)(=O)N2CCOCC2)ccc1Cl)c1cc([N+](=O)[O-])ccc1Cl,97*,0,5,1,51,-1,44*,12
C=C1CCC2[C@](C)(CO)[C@H](O)CC[C@@]2(C)[C@@H]1C/C=C1\C(=O)OC[C@H]1O (stereo not given in full),69*,3,-17,7,-12,-1,63*,27
COc1cc(NC(=O)c2cccc3c2C(=O)N(Cc2cccnc2)C3)cc(OC)c1OC,52*,14,-6,-4,23,0,48*,95*
COc1ccc(C2CC(=O)c3cnc(NC(=O)c4ccccc4)nc3C2)c(OC)c1 (stereo not given),58*,7,2,-1,9,4,41*,71*
Cc1cc(N2CCN(C)CC2)ccc1NC(=O)c1c2c(nc3ccccc13)CCN(Cc1ccccc1)C2,100*,49,99*,0,-14,0,100*,52*
CCOC(=O)c1c(NC(=O)c2cccs2)sc2c1CCN(C(=O)OCC)C2,65*,-7,14,-1,40,1,36,/
Cc1cc2c3c([nH]c2cc1S(=O)(=O)N1CCC2(CC1)OCCO2)CC(C)(C)CC3=O,26,-1,/,2,-10,0,/,/
COc1ccc(C2CC(c3ccc4ccccc4c3)=NN2C(=O)CNC2CCCCC2)cc1 (stereo not given),62*,27,20,-1,-6,8,28,/
COc1ccc(/C=C(\C#N)c2nc3ccccc3[nH]2)cc1O,-7,-23,/,7,/,1,/,/
N/C(Cc1ccccc1)=N\OC(=O)c1cccc2ccccc12,98*,-1,-2,-1,2,0,67*,57*
CCOc1ccccc1N(CC(=O)NCCc1ccc(OC)cc1)S(=O)(=O)c1ccc(C)cc1,/,/,/,/,/,1,/,/
Cc1ccc(C)c(OC(=O)C2CSC3(C)CCC(=O)N23)c1C (stereo not given),0,13,-3,-1,/,1,/,/
Cn1cnc([N+](=O)[O-])c1Sc1nc(N)nc2c1ncn2C1CC(O)C(CO)O1 (stereo not given),/,-49,/,1,/,-1,/,/
Cn1c(CCNC(=O)c2ccccc2F)nnc1SCC(=O)Nc1nncs1,10,4,5,0,-14,-3,/,/
O=C(CN1c2ccccc2S(=O)(=O)c2ccccc21)NCc1ccc(F)cc1,-2,-10,3,4,-5,-1,/,/
COc1ccc(C2CC(c3ccccc3)=NN2C(=O)COC(=O)c2cccc(O)c2)cc1 (stereo not given),55*,-1,0,6,-2,0,-7,/
CCNC(=S)Nc1ccc(Oc2ccccc2)cc1,1,-6,-5,-3,-20,-4,/,/
COc1ccc(-c2nc3cnccn3c2Nc2ccc3c(c2)OCO3)cc1,53*,-10,2,2,-10,-1,6,/
O=C(Nc1c2ccccc2nc2ccccc12)C(Cl)(Cl)Cl,62*,-6,?,-9,/,2,48*,34
COc1ccc(C(=O)Oc2ccc(/C=N/NC(=O)c3ccccc3OC)cc2[N+](=O)[O-])cc1,0,-11,-2,1,5,-15,/,/
O=C(Sc1ccc(Cl)cc1)c1cccc(Cn2cc(C(F)(F)F)ccc2=O)c1,4,-1,-18,3,11,8,/,/
SMILES,Mdm2 MdmX PPI,Gli-Sufu antag,Beta apoptosis,GRIN3A LBD mod,CSC inhib,MPTP inh,Mdm2 MdmX conf,Full FLuc ctr
COc1ccc(C(=O)Cn2c(NCCCO)nc3ccccc32)cc1,/,/,/,/,/,-1,/,/
Cc1ccc(C2(c3ccc(C)cc3)CC2C(=O)NC(C)C)cc1 (stereo not given),-9,8,4,-5,15,1,/,/
COc1ccc(N(CC(=O)Nc2cccc(N(C)S(C)(=O)=O)c2)S(=O)(=O)c2ccccc2)cc1Cl,21,0,7,-4,2,0,/,/
Cc1ccc(C(=O)NC2c3ccccc3-c3ccccc32)cc1,59*,-2,-2,-6,82*,1,58*,54*
COC(=O)c1ccc(N2CCCCC2)c(NS(=O)(=O)c2ccc(C)cc2)c1,65*,14,/,0,/,0,57*,62*
O=C(OC1CCN(c2ncc(C(F)(F)F)cc2Cl)CC1)c1ccc(Cl)cc1,22,0,-7,0,-23,-2,/,/
Cc1cc(=O)[nH]c(N/N=C/c2ccccn2)n1,80*,46,95*,-4,107*,0,78*,59*
O=C(CSc1nnc(-c2cccs2)n1C1CC1)NCC1CCCO1 (stereo not given),16,-1,-1,3,-4,0,/,/
CN=c1scc(-c2ccccc2Br)n1/N=C/c1ccc[nH]1,60*,/,12,/,31,/,69*,143*
CCOC(=O)c1cc2c(ccn2C)n1Cc1cc(C)ccc1C,4,14,3,1,10,0,/,/
O=C(Nc1ccccc1)c1nc[nH]c1C(=O)NCCCCCCNC(=O)c1[nH]cnc1C(=O)Nc1ccccc1,87*,4,21,14*,/,0,33,/
CCC(=O)Nc1nnc(SCC(=O)N2c3ccccc3CC2C)s1 (stereo not given),27,-21,-1,0,10,-1,/,/
COc1ccc2c(c1)c(=O)oc1cc(OCC(=O)NC3CC3)ccc12,53*,5,1,4,/,0,-18,/
CCN(CC(=O)Nc1ccc(OC)cc1)C(=O)c1ccc2c(c1)NC(=O)C(C)S2 (stereo not given),10,-8,0,1,-6,2,/,/
CC(=O)c1ccc(NC(=O)COC(=O)c2c3c(nc4ccccc24)/C(=C\c2cccs2)CCC3)cc1,66*,12,3,4,117*,22,35,/
CCOc1cc(C(=O)O/N=C(\N)c2ccc([N+](=O)[O-])cc2)cc(OCC)c1OCC,67*,-3,0,0,-12,2,46*,92*
